Assay results: the supplement of paper PMC6555819

Experiments:
Assay in all cases: PBM binding z-score (relative to random genomic background probes); higher = stronger binding; sequences stand for … in GC…GCGATTGACAGCGTAGAATGAAGG
[1] = system: FXR:RXRa (NR concentration 270 nM, RXRa partner concentration 90 nM)
Summary of the method: (§1)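 Scanned fluorescence from custom Agilent 4×180K protein-binding microarrays was regression-normalized. Binding z-scores use random background probes as reference. Ligand-free nuclear receptor dimers were incubated on the arrays for 1 h and detected with antibodies against each partner (one per run).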

[2] = system: LXRa:RXRa (NR concentration 270 nM, RXRa partner concentration 90 nM)
Summary of the method: as §1

[3] = system: LXRa homodimer (NR concentration 270 nM)
Summary of the method: as §1

[4] = system: LXRb:RXRa (NR concentration 270 nM, RXRa partner concentration 90 nM)
Summary of the method: as §1

[5] = system: LXRb homodimer (NR concentration 270 nM)
Summary of the method: as §1

[6] = system: PPARa:RXRa (NR concentration 270 nM, RXRa partner concentration 90 nM)
Summary of the method: as §1

[7] = system: PPARg:RXRa (NR concentration 180 nM, RXRa partner concentration 90 nM)
Summary of the method: as §1

[8] = system: PPARg:RXRa 270nM:90nM, anti-RXR (NR concentration 270 nM, RXRa partner concentration 90 nM)
Summary of the method: as §1

[9] = system: PPARg:RXRa 30nM:10nM, anti-RXR (NR concentration 30 nM, RXRa partner concentration 10 nM)
Summary of the method: as §1

[10] = system: PPARg:RXRa 90nM:30nM, anti-RXR (NR concentration 90 nM, RXRa partner concentration 30 nM)
Summary of the method: as §1

Sequence	PBM binding z-score [1]	PBM binding z-score [2]	PBM binding z-score [3]	PBM binding z-score [4]	PBM binding z-score [5]	PBM binding z-score [6]	PBM binding z-score [7]	PBM binding z-score [8]	PBM binding z-score [9]	PBM binding z-score [10]
CATCAAAGTTCAACTAAGGTAACGTAAAGCACGC	7.36	6.82	5.03	4.54	3.07	5.03	3.96	4.67	2.12	3.32
TCTCGGAGGACACGAAGGTCTGAGCTTTCCAGAG	-0.23	-0.358	-1.07	-0.541	-1.44	0.131	-0.309	0.641	1.91	1.38
TAGCCCAGGTCATGCGGGCCAGTATAGTGTCGGC	4.35	3.42	0.136	1.9	-0.0451	3.8	2.55	2.55	0.267	1.35
CGGACTAGGTCAGAACAGGACAGTGAAGGATGAT	1.12	0.71	-0.0673	0.176	-0.579	2.36	4.2	3.5	1.01	2.58
ATCTCTAGGTAACAAGTTCAGTAAAAGAGAGGAC	0.872	1.08	1.01	0.953	1.1	1.81	1.76	2.11	0.675	1.82
CCTACTGGGCCACGAAAGGTCATTGAGTCAGTGA	3.83	5.32	5.25	4.4	0.561	4.87	5.06	5.06	2.55	4.22
ATACCAAGGTGATCGTTAGGTCGTTGATACTAAC	1.05	0.551	0.24	0.374	-0.0967	0.452	0.242	0.192	-0.144	-0.131
CAAACTAGGTCAAAGGTGAAAGTCGAGCCAACCA	6.6	5.02	0.751	4.52	0.619	7.19	13.3	10.7	12.4	13.5
TCTAGTTTGTCACGGAGGTCACACACGACGGGTA	3.46	3.54	2.3	3.26	1.43	3.88	2.25	3.52	3.81	3.66
TAGCCTAGGTCATTCAGGGGCCAGTATCGAAAGC	4.39	3.78	0.945	3.2	1.1	3.76	1.95	2.11	0.0848	0.958
CCAGACAGGTGAGAAGGTATCTCAGCCTCGATTA	-0.148	-0.116	0.0657	-0.418	-0.551	0.0664	0.278	-0.0698	-0.296	-0.148
TCTTGTATATCAAGCAGGTTAAGAAAGCCTGAGT	0.234	0.335	0.0276	0.678	0.189	0.992	-0.217	1.47	2.86	1.86
